High-throughput results (PubChem)
In the library only some 6.2% were active in any assay of this set; here they are far more common.
KB-3-1 cytotox: kills parental KB-3-1 adenocarcinoma cells; Potency, µM (doses to about 46.1 µM), hits mostly cytotoxic; AID 1347075; KB-3-1 viability, CellTiter-Glo ATP luminescence, 72 h; hit rate 1.4% among 400,000; further: on the % scale 0 is the no-effect control and ±100 the full control effect; nearly all actives have a fitted effect of over 60% in size
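KB-3-1 parental drug-naive adenocarcinoma cells in DMEM/10% FBS, incubated 72 h at 37 C with pin-transferred compounds across a concentration series. Viability by CellTiter-Glo luminescence; concentration-response curves fitted after normalization.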
HT1080 IDH1KD tx: toxicity to HT-1080 IDH1 knockdown cells (counter line). HT-1080 IDH1 knockdown viability, ATP luminescence, 48 h. Potency, µM (series often up to 46.1 µM), inactives show top-dose activity, negative = toxicity, most hits filed as cytotoxic. hit rate 2% among 360,000. AID 686971;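 further: 0% = DMSO wells and -100% = cell-free medium wells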
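Assay cells: HT-1080 with IDH1 knockdown, 750 per well, RPMI/5% FBS. Exposure: 48 h at 37 °C following 2 h pre-incubation. Read: CellTiter-Glo luminescence; fitted concentration-response, curve class assigned.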
S2 tox: cell viability loss in ATXN counter-screen; S2 cells (HEK-293 line with an ATXN2-luciferase reporter) viability, CellTiter-Fluor protease fluorescence, 24 h; AID 651635; hit rate 0.49% among 400,000; Potency, µM (series often up to 56.7 µM), hits mostly cytotoxic; further: nearly all actives have a fitted effect of over 40% in size
ATXN2 expr inh: reduces ATXN2 reporter expression in HEK-293 cells. HEK-293 ATXN2-luciferase reporter, luminescence, 24 h. Potency, µM (top dose mostly 57 µM), for the others: at the highest dose activity change, negative = inhibition, actives largely listed as inhibitors. hit rate 0.72% among 360,000; further: on the % scale 0 is the no-effect control and ±100 the full control effect; nearly all actives have a fitted effect of over 55% in size
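ATXN2-luciferase reporter cells (luciferase flanked by upstream and downstream ATXN2 gene portions) were treated 24 h at 37 °C with compounds at up to 57 uM. SteadyGlo luminescence gave expression; GF-AFC fluorescence gave viability.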
HT1080NT lethal: kills 2HG-producing HT-1080-NT fibrosarcoma cells | hit rate 1.6% among 360,000 | HT-1080-NT fibrosarcoma viability, CellTiter-Glo ATP luminescence, 48 h | AID 686970 | Potency, µM (top dose mostly 46.1 µM), for the others: top-dose activity, negative = less viability, hits mostly cytotoxic;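 further: NT is the 2HG producing partner of a matched IDH1 knockdown line; 0% = DMSO-treated cells and -100% = media-only wells without cells; nearly all actives have a fitted effect of over 55% in size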
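Read-out is CellTiter-Glo luminescence after 10 minutes at room temperature, following 48 hours' compound treatment of HT-1080-NT cells (750 cells/well, RPMI, 5% FBS, 37 degrees C).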
KB-V1 MDR tox: kills drug-selected multidrug resistant KB-V1 cells | AID 1347076 | hit rate 3.4% among 400,000 | KB-V1 MDR cells viability, CellTiter-Glo, 72 h | Potency, µM (titrated, usually from 46.1 µM), hits mostly cytotoxic; further: on the % scale 0 is the no-effect control and ±100 the full control effect; nearly all actives have a fitted effect of over 60% in size
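Potencies derive from concentration-effect curves fitted to normalized luminescence (CellTiter-Glo) of KB-V1 cells treated for 72 h at 37 degrees C in phenol-red-free DMEM containing 10% FBS.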
An asterisk follows results filed as active; i = inactive; u = inconclusive; x = no result given; ! = not confirmed by another sample. The call rests on the fitted dose curve; in most records, active means well fitted curve in the direction sought with a large enough effect; inconclusive means small, poorly fitted or top-dose-only effect, or another doubt; inactive means no such curve, though single readings can be large; an effect the other way counts as inactive or inconclusive. Potency means the concentration at half of the fitted maximal effect.

SMILES	KB-3-1 cytotox	HT1080 IDH1KD tx	S2 tox	ATXN2 expr inh	HT1080NT lethal	KB-V1 MDR tox
CN(CCCNC(=O)c1cccn2c(=O)c3ccccc3nc12)Cc1ccccc1	u	20µM*	u	u	u	u
COc1cc(C(=O)ON=C2C=C(C)C(=O)C(C)=C2)cc(OC)c1OC	i	-9.1%	i	29.4%	-6.3%	i
CCOC(=O)c1[nH]c2c(c1C)C(=O)CC(c1ccco1)C2 (centres undefined)	i	0.92µM*	u	-16.9%	1.03µM*	i
CN(C)c1ncc(S(=O)(=O)c2ccccc2)c(-c2ccc(Cl)cc2Cl)n1	i	-2.4%	i	3.9%	3.6%	14.6µM*
CCC1CCCCN1S(=O)(=O)c1ccc(C(=O)Nc2nnc(-c3cccs3)o2)cc1 (centres undefined)	u	14.1µM*	i	u	8.91µM*	5.01µM*
Cc1ccc(O)c(NC(=S)NC(=O)/C=C/c2ccccc2)c1	i	5.5%	i	x	6.5%	u
COc1ccccc1-n1c(-c2ccccc2)c[n+]2c1CCc1ccccc1-2	3.26µM*	13µM*	u	6.7µM*!	14.6µM*	i
COc1cccc(CN(C)C(=O)c2cc(COc3ccc4ncccc4c3)on2)c1	4.11µM*	-20.2%	u	u	u	4.11µM*
COc1ccc(-n2cnc3cc(C(=O)NCC4CCCO4)ccc32)cc1 (centres undefined)	u	0.4%	i	0.5%	-4.2%	i
CC(=O)c1ccc2c(c1)N(C)c1ccccc1S2	u	-9.7%	i	3.9%	0.3%	23.1µM*
CCOC(=O)c1ccccc1NC(=O)c1sc2ncn(Cc3cccc(F)c3)c(=O)c2c1C	i	x	u	2.3%	x	i
O=C(Nc1nc(-c2cccs2)cs1)c1ccc(S(=O)(=O)N2CCCC2)cc1	16.4µM*	u	u	u	u	u
CC1(C)Cc2c(sc3nnn(CC(=O)Nc4ccccc4)c(=O)c23)CO1	i	0.9%	i	-9.5%	0.5%	i
CSc1ccccc1C(=O)OCC(=O)Nc1ccc(N2CCOCC2)cc1	i	12.7%	i	2.9%	16.6%	20.6µM*
Cc1ccc(S(=O)(=O)NCCC(c2ccc(F)cc2)c2ccco2)cc1 (centres undefined)	u	-22.7%	i	3.3%	-8.3%	20.6µM*
CC(=O)Nc1cccc(-c2ccnc3c2CC(C)(C(=O)Nc2ccc4c(c2)OCO4)O3)c1 (centres undefined)	2.31µM*	u	u	-17.3%	u	8.2µM*
Cc1cccc(/C=N/NC(=O)Cc2cccs2)c1	i	-0.5%	i	24.8%	1.0%	i
CCOC(=O)c1ccc(NC(=O)Cn2nnc(-c3ccc(C(F)(F)F)cc3)n2)cc1	i	x	i	-13.0%	x	i
CCN(CC(=O)NCc1ccc(Cl)cc1)C(=O)CSCC(=O)Nc1ccc(OC)cc1	i	-0.3%	u	-1.5%	0.0%	i
CCOc1ccc(NC(=O)N2CCN(C(=O)c3nsc4ccccc34)CC2)cc1	i	x	x	x	x	i
COc1ccc(-n2nc(C(=O)NCC(=O)NC(C)C)c3ccccc3c2=O)cc1Cl	i	0.8%	i	x	-0.3%	i
Cc1c(C(=O)OCc2ccccc2)[nH]c2c1C(=O)CC(c1ccco1)C2 (centres undefined)	0.581µM*	1.3µM*	u	-13.0%	u	u
CN(CCC(=O)Nc1ccc2c(c1)OCO2)Cc1ccccc1	i	-7.5%	i	5.3%	-1.8%	i
c1ccc2c(c1)c1ccccc1n1c(-c3ccc4c(c3)OCO4)nnc21	u	-0.5%	i	u	0.0%	20.6µM*
CCC(=O)NC(c1ccco1)c1cc(Br)c2cccnc2c1O (centres undefined)	i	x	u	5.01µM*	x	i
SMILES	KB-3-1 cytotox	HT1080 IDH1KD tx	S2 tox	ATXN2 expr inh	HT1080NT lethal	KB-V1 MDR tox
COC(=O)C=CC(=O)OC	x	x	x	11.9%	x	x
COC(=O)c1ccc(COc2cccc3c2CCN(Cc2ccccc2)C3=O)o1	i	-15.4%	i	-15.7%	-10.1%	u
CCCOc1ccc(C(=O)NNC(=S)NC(=O)c2ccccc2)cc1	i	u	i	x	u	i
COc1ccccc1Cn1c(C)c(C(=O)NCc2cccc(C)c2)sc1=O	i	-10.3%	i	-19.1%	-10.9%	u
COc1cc(Br)cc(/C=N/NC(=O)Cc2ccc(C(F)(F)F)cc2[N+](=O)[O-])c1O	u	16.4µM*	i	u	u	i
CN1CCN(c2ccnc(N(C)CCCCCCN)n2)CC1	u	x	x	x	x	i
COc1ccc(NS(=O)(=O)c2ccc(-c3cnc(C4CC4)o3)cc2)cc1Cl	u	x	i	u	x	i
COc1cc(-c2cnc3c(NC(C)=O)cc(-c4ccc(N5CCN(C)CC5)cc4)cn23)cc(OC)c1OC	u	u	x	14.1µM*	u	u
O=C(CCl)Nc1cn(-c2ccccc2)nc1-c1ccccc1	u	-29.1%	8.91µM*	x	u	20.6µM*
CCCC(C(=O)NCc1cccc(Cl)c1)N1Cc2ccccc2C1=O (centres undefined)	i	x	x	x	x	i
O=C(Nc1ccc(N2CCCC2)cc1)c1cccc(F)c1	u	-10.3%	i	52.6%	-9.8%	i
Cc1csc2nc(-c3ccc(NS(=O)(=O)c4cccc(F)c4)cc3)cn12	i	x	i	5.2%	x	i
COc1cccc(-c2cnc3c(NC=O)cc(-c4ccc(O)c(OC)c4)cn23)c1	u	u	u	-67.7%	u	i
CNC(=S)N/N=C/c1ccc(-c2cccc(C(=O)O)c2)o1	14.6µM*	u	i	39.7%	u	20.6µM*
COc1cc2c(cc1OC)C1=C(C#N)CC/C(=N\S(=O)(=O)c3cccc(Cl)c3)N1CC2	u	u	i	-2.9%	-13.8%	16.4µM*
O=[N+]([O-])c1ccc(-n2nnnc2-c2ccccc2)c([N+](=O)[O-])c1	i	u	u	u	u	18.4µM*
NC(Cc1ccc(Cl)cc1)c1csc(Nc2cc(Oc3ccccc3)ncn2)n1 (centres undefined)	u	18.4µM*	x	-21.0%	18.4µM*	u
CCOC(=O)/C(=N\Nc1ccccc1Cl)N1CCN(Cc2ccccc2)CC1	i	-1.6%	i	4.6%	-4.7%	3.66µM*
